In the library only some 9.5% were active in any assay of this set; here they are far more common.
NS1 function inh = inhibitors of influenza NS1 protein function | Potency, µM (doses to about 46.1 µM), for the others: top-dose activity, positive = more growth | hit rate 0.4% among 270,000; calls by dose curve; further: actives are rising curves; nearly all actives have a fitted effect of over 50% in size
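In this qHTS, NS1 from influenza A is expressed in budding yeast, where it slows growth. Cells are switched from glucose to 2% galactose medium (pH 6.0, -URA), treated with compound, and growth recovery is read at OD600.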
SARS PLpro yeast = blocks SARS-CoV papain-like protease in a yeast assay; hit rate 0.19% among 330,000; Potency, µM (top dose mostly 32.9 µM), for the others: at the highest dose activity, positive = growth rescue, usual class: activators; AID 485353; S. cerevisiae expressing SARS-CoV PLpro, growth rescue; calls by dose curve; further: 0% is about no effect; nearly all actives have a fitted effect of over 55% in size
Pf growth 96h = P. falciparum growth inhibition at 96 hour, primary screen for plastid delayed-death inhibitors; AID 504834; P. falciparum luciferase reporter growth, 96 h; Potency, µM (series often up to 28.7 µM), inactives show at the top dose activity change, negative = inhibition, most hits filed as inhibitors; hit rate 6.9% among 320,000; further: on the % scale 0 is the no-effect control and ±100 the full control effect
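P. falciparum expressing integrated firefly luciferase grown in erythrocytes (2% hematocrit, 0.05% parasitemia final) with compounds for 96 hours at 37 C, 5% CO2. Growth inhibition read as loss of luminescence after adding luciferase detection reagent.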
Pf growth 48h = P. falciparum growth inhibition at 48 hours (one generation); hit rate 5.9% among 310,000; P. falciparum luciferase growth in erythrocytes, 48 h; AID 504832; Potency, µM (series often up to 28.7 µM), without a hit: at the top dose activity change, negative = inhibition, usual class: inhibitors; further: on the % scale 0 is the no-effect control and ±100 the full control effect
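Read-out is firefly luciferase luminescence from an integrated reporter in P. falciparum, so falling signal marks reduced parasite growth. Infected erythrocytes were at 2% hematocrit and 0.1% parasitemia (final) in Albumax-supplemented RPMI 1640.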
RE007 growth inh = less growth of the S. pombe RE007 Vpr strain | Potency, µM (top dose mostly 92.2 µM), for inactives: at the top dose activity change, negative = less growth, hits mostly inhibitors | hit rate 0.21% among 360,000 | S. pombe RE007 Vpr strain, BacTiter-Glo ATP luminescence, 24 h; active means well fitted falling curve with a large enough effect; inconclusive means small, poorly fitted or top-dose-only effect; inactive means no such curve, though single readings can be large or run the other way; further: on the % scale 0 is the no-effect control and ±100 the full control effect; nearly all actives have a fitted effect of over 50% in size
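Fission yeast strain RE007, carrying one chromosomally integrated HIV-1 vpr copy, was seeded at OD 0.01 in PMG+AL medium with 23 nL pinned compound. After 24 h at 30 °C and 99% humidity, viability was read by BacTiter-Glo luminescence.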
The depositor's hits bear a star; ? = inconclusive; . = not tested or not shown; [ ] = remark or other dose. Unless noted, the call rests on the fitted dose curve; in most records, active means well fitted inhibition curve with a large enough effect; inconclusive means small, poorly fitted or top-dose-only effect, or another doubt; inactive means no such curve, though single readings can be large or run the other way. Potency means the concentration at half of the fitted maximal effect.

SMILES	NS1 function inh	SARS PLpro yeast	Pf growth 96h	Pf growth 48h	RE007 growth inh
COC(=O)c1ccc(CSc2nc3c(c(=O)n2-c2ccccc2)SCC3)o1	8.1%	10.6%	?	10.4µM*	-0.1%
COc1ccc(OC)c(NC(=O)C2(C)CCN2C(=O)C(C)(C)c2ccccc2)c1 (stereo unspecified)	.	.	.	.	-0.3%[18.4 µM]
CCN(CC)S(=O)(=O)c1ccc(C)c(NCC(=O)Nc2ccc(C#N)c(Cl)c2)c1	2.9%	-8.8%	5.22µM*	?	7.8%
C=CCN(c1ccccc1)S(=O)(=O)c1cccc(C(=O)NCC(c2ccc(OC)cc2)N2CCCCC2)c1 (stereo unspecified)	.	-4.3%	?	10.4µM*	-8.5%
CCCc1cc(=O)[nH]c(SCC(=O)N(C)C2CCCCC2)n1	.	-3.1%	-24.4%	?	-3.3%
O=C1C(Cc2ccccc2)Nc2ncnc(N3CCN(c4ccccc4)CC3)c2N1Cc1ccc(Cl)cc1 (stereo unspecified)	.	2.5%	9.28µM*	3.7µM*	-1.1%
CCCC[C@]12Cc3ccccc3[C@H](O1)C1=C(O2)C(=O)c2ccccc2C1=O	-8.8%	2.3%[6.58 µM]	0.849µM*	?	.
CCOc1ccc2c(C)cc(=O)oc2c1OCC	-5.7%	2.3%	39.4%	?	-6.3%
CC(=O)Oc1c(I)cc(I)cc1C(=O)Nc1ccc(Cl)cc1	-76.8%	-19.7%	?	-6.1%	4.0%
Cn1c(=O)[nH]c(=O)c2c1nc(N1CCCCCC1)n2CCCSc1nc2ccccc2o1	-77.3%	0.3%	19.1%	11.7µM*	-4.1%
CCCC(=O)N(c1ccc(OCC)cc1)S(=O)(=O)c1ccc2c3c(cccc13)C(=O)N2C	10.5%	1.5%	?	?	-0.3%
COCc1c(C(=O)N2CCN(S(=O)(=O)c3ccccc3Cl)CC2)oc2ccccc12	.	10.8%	?	11.7µM*	0.4%
CCOC(=O)c1c(/N=C/N(C)C)sc(/C=N/Nc2ccccc2)c1-c1ccccc1	1.9%	28.3%	10.4µM*	14.7µM*	4.1%
COc1ccc(CCC(=O)Nc2nnc(C(C)(C)C)s2)cc1	1.4%	-2.6%	?	19.3%	-15.3%
COc1ccc(Cn2c(=S)[nH]c3cc(OC)c(OC)cc3c2=O)cc1	.	-1.3%	?	37.8%[5.75 µM]	10.4%
CN(C)S(=O)(=O)n1cc(/C=C(\NC(=O)c2ccccc2F)C(=O)N2CCCCC2)c2ccccc21	.	.	.	.	1.5%
COc1ccc([C@H]2CC(=O)C=C(c3cccc(Cl)c3O)C2)cc1OC	.	-1.8%	9.28µM*	?	-6.3%
Cc1ccc(S(=O)(=O)N2CC(=O)N3CCN(CCN)C3C2)cc1 (stereo unspecified)	.	1.6%	.	.	-2.3%
N#C/C(=C\Nc1ccc2cn[nH]c2c1)c1nc(-c2ccc(Cl)cc2)cs1	.	0.5%	4.15µM*	?	17.7%
COc1ccc(-c2nnn(CC(=O)NCc3ccc4c(c3)OCO4)n2)cc1OC	.	-1.2%	14.1%	3.7%	13.9%
CCOC(=O)N1CCC(Nc2c(-c3ccc(C)c(C)c3)c(=O)c2=O)CC1	0.9%	-2.7%	0.522µM*	-6.7%	18.9%
CC1=C(C(=O)N(C(C)C)C(C)C)CC(CC(=O)NC2CCCC2)C(=O)N1Cc1ccc(C(C)(C)C)cc1 (stereo unspecified)	.	.	.	.	-16.1%
COc1ccc(C2/C=C\CN(S(=O)(=O)/C=C/c3ccccc3)CC(=O)N2Cc2ccc(F)cc2)cc1 (stereo unspecified)	?	-3.4%	?	?	6.8%
CCCn1c(=N)c(C(=O)NCC2CCCO2)cc2c(=O)n3cccc(C)c3nc21 (stereo unspecified)	-2.8%	2.5%	11.1%	8.9%	-0.5%
COc1ccc(N2CCN(C(=O)CN(c3ccc(OC)cc3)S(=O)(=O)c3ccccc3)CC2)cc1	28.0%	-0.6%	-7.6%	11.7µM*	7.8%
SMILES	NS1 function inh	SARS PLpro yeast	Pf growth 96h	Pf growth 48h	RE007 growth inh
O=C(CSc1nnc(Cc2cc(=O)[nH]c(=O)[nH]2)n1-c1ccc(F)cc1)N1CCCCC1	-0.3%	-5.1%	7.38µM*	.	5.1%
CCN(CC)CCN(Cc1cc2cc3c(cc2[nH]c1=O)OCCO3)C(=S)NCC1CCCO1 (stereo unspecified)	5.6%	-1.2%	-0.7%	-8.6%	-10.6%
COc1ccc(N2CCN(C(=O)CN(c3ccccc3)S(=O)(=O)c3ccc(OC)cc3)CC2)cc1	1.2%	6.5%	.	-29.5%	-7.8%[3.69 µM]
CCOC(=O)N1CC=C2C(C#N)=C(N)C(C#N)(C#N)[C@H](c3ccccc3OCC)[C@H]2C1	-49.7%	4.6%	.	5.3%	1.9%
OC[C@@H](O)[C@@H](O[C@H]1O[C@H](CO)[C@@H](O)[C@H](O)[C@H]1O)[C@H](O)[C@@H](O)CO	-4.8%	-0.2%	.	.	6.1%[18.4 µM]
Cn1c(CCNC(=O)c2ccco2)nc2cc(NC(=O)c3ccco3)ccc21	-4.2%	-2.0%	46.0%	77.1%	11.3%
COc1ccc(OCC(=O)Nc2c(C(=O)N(CCN(C)C)Cc3ccco3)oc3ccccc23)cc1	-15.5%	2.9%	10.4µM*	?	1.2%
CCCCCCCCCCCCCCC(O)C[N+](C)(CCO)CCO (stereo unspecified)	.	.	.	.	31.6µM*
CCCN(C(=O)CSc1ncnc2sccc12)c1c(N)n(Cc2ccccc2)c(=O)[nH]c1=O	.	-1.1%	?	?	-2.8%
COc1cccc2c1C(=O)c1c(O)c3c(c(O)c1C2=O)C[C@@](O)(C(C)=O)C[C@@H]3O[C@H]1C[C@H](N)[C@H](O)[C@H](C)O1	-59.2%	-39.9%	0.586µM*	0.37µM*	-5.0%[18.4 µM]
CCOC(=O)c1cc2sc(C)cc2n1C(C)C(=O)OCC (stereo unspecified)	-46.0%	-16.2%	0.828µM*	24.1%	-12.4%
Cc1ccc(S(=O)(=O)N(C)C)cc1NC(=O)C(C)OC(=O)C1CCC1 (stereo unspecified)	.	0.9%	.	.	-16.9%
O=C(c1cccc(F)c1)N1CCN(S(=O)(=O)c2ccccc2)CC1	?	1.8%	.	.	7.9%
OC(CNCc1cccs1)c1ccccc1 (stereo unspecified)	4.9%	0.5%	?	13.1µM*	-12.8%
CC(=O)CCc1c(C)[nH]c2ccccc2c1=O	-108.3%	-7.1%	.	-20.4%	-6.4%
COC(=O)c1sccc1NC(=S)N(C)C1CCCCC1	.	-8.2%	?	9.28µM*	-18.4%
O=C(CNc1cccc(S(=O)(=O)N2CCCC2)c1)Nc1cccc(Br)c1	.	1.7%	4.15µM*	5.22µM*	-6.8%
COC(=O)c1c(-c2c(Cl)cccc2Cl)noc1NC(=O)NN1CCCCC1	3.8%	-0.4%	0.262µM*	0.329µM*	12.8%
